The text below walks through data of PubChem BioAssay AID504366 (National Center for Advancing Translational Sciences (NCATS), 2011).

Activity calls are given as the source filed them. The call rests on the fitted dose curve.

This assay can be described thus: Immunofluorescence assay for KAP-1 phosphorylation on Ser824 for Identifying a Potential Treatment of Ataxia-Telangiectasia: SAR for Probe. The note with it: F2112 A-T fibroblasts, pKAP-1 S824 immunofluorescence. An excerpt: NIH Chemical Genomics Center [NCGC] NIH Molecular Libraries Probe Centers Network [MLPCN] MLPCN Grant: MH089030-01 Assay Submitter (PI): Wei Zheng and Yosef Shiloh Ataxia-telangiectasia (A-T) is a devastating and progressive disease for which, there is no cure. Although A-T is a multisystem disease, it is stereotyped characterized by its neurological symptoms such as truncal ataxia, due to cerebellar cortical degeneration of the Purkinje and granule cells. Other symptoms of A-T are telangiectasias (dilated blood vessels), primary immunodeficiency, marked sensitivity to ionizing radiation (IR), chromosomal instability and predisposition to cancer. The underlying genetic cause of A-T is null mutations in the ATM (A-T mutated) gene. ATM is a nuclear serine/threonine kinase that functions as a master regulator of the cellular responses to double strand breaks (DSBs) in the DNA. Upon activation by DSBs, ATM phosphorylates a plethora of downstream targets, including KAP-1 on […]. KAP-1 phosphorylation occurs shortly in response to DSBs and mediates global chromatin relaxation, which facilitates DSB repair. To screen for small molecules that will compensate for the loss of ATM in cells derived from A-T patients, we monitored KAP-1 phosphorylation as a readout for ATM-like activity using an AlphaLISA assay.
qHTS Assay Protocol: 1. […] Plates are the read on InCell.
Consider `CC(=O)c1c(O)c(C)c(O)c(Cc2c(O)c3c(c(C(=O)/C=C/c4ccccc4)c2O)OC(C)(C)C=C3)c1O`, for which the Potency is 10 µM (active).
